Activity calls are given as the source filed them. Entries that show only a call come without a potency. Calls come from the whole dose curve.
Assay: G protein-coupled receptor (GPCR) small molecule agonists, calcium flux assay: HEK293 wild type cell line counter screen (AID 1920065)
Settings: HEK293 WT calcium flux, fluorescence, agonist mode; series mostly up to 57.6 µM
Excerpt: U.S. Tox21 Program National Center for Advancing Translational Sciences [NCATS] Division of Preclinical Innovation [DPI] U.S. Environmental Protection Agency [EPA] National Institutes of Environmental Health Sciences [NIEHS] National Toxicology Program [NTP] U.S. Food and Drug Administration [FDA] Assay overview: The increased intracellular calcium release that occurred upon G protein-coupled receptor (GPCR) activation led to the frequent use of calcium flux assays to detect GPCR activation. For the purpose of studying and screening compounds that may activate GPCR, receptor-overexpressing models were typically generated using Hek293 wild-type (WT) cells. In order to eliminate the compounds that may have induced calcium release for non-specific activation, a counter-assay utilizing calcium flux on Hek293 WT cells was performed. The data were formulated in order to serve as a control for any calcium flux detection utilizing Hek293 cells with either GPCR overexpression or gene modification. The procurement of Hek293 WT cells from ATCC. Fluorescence intensity can be utilized to determine the activation of the compound in a calcium flux assay. As a counter control, this cell line was utilized to screen the Tox21 10K compound library.
Assay Protocol Summary: Hek293 cells were dispensed at 1500cells/4uL/well in 1536-well black wall/clear bottom plates using a multidrop dispenser. After the assay plates were incubated at a 37 C/5% CO2 incubator for 18 hours, 4 uL of Calcium Dye Solution was added to each well. The plates were incubated at 37 C for 1 hour. For agonist mode, 23 nL of compounds dissolved in DMSO, positive control (ATP) or DMSO only was transferred to the assay plate by a pin tool station. The fluorescence intensity in the plates was measured using FDSS 7000EX kinetic plate reader with a filter set of Ex/Em=480/540 for 3 min at 1 sec intervals. Each test compound was measured at 15 concentrations and in triplicates.

| SMILES | Potency | activation |
| --- | --- | --- |
| CCCCCOC(C)=O | inactive | – |
| COC(=O)Cc1cccc2ccccc12 | inactive | – |
| CC(C)(C)c1ccc(C=O)cc1 | inactive | – |
| CCCC(=O)Nc1ccc(O)c(C(C)=O)c1 | inactive | – |
| O=C(O)CN(CCN(CC(=O)O)CC(=O)O)CCN(CC(=O)O)CC(=O)O | – | 1.29% [at 11.8 µM] (inactive) |
| CCC/C=C/C=O | inactive | – |
| C[CH2][Ge]([Cl])([CH2]C)[CH2]C | inactive | – |
| O=C(O)c1ccccc1OP(=O)(O)O | inactive | – |
| COc1cc(/C=C/C(N)=O)cc(OC)c1OC | inactive | – |
| C=CC(=O)CC | inactive | – |
| Clc1ccc2c(Cl)ccnc2c1 | inactive | – |
| O=c1[nH]c2ccc(Cl)cc2o1 | inactive | – |
| CN(C)CCC=C1c2ccccc2CCc2ccccc21 | inactive | – |
| Oc1cccc2ccccc12 | inactive | – |
| CCC(COC(=O)CCS)(COC(=O)CCS)COC(=O)CCS | inactive | – |
| Nc1cc(-c2ccncc2)c[nH]c1=O | inactive | – |
| O=C1c2c(O)ccc(Nc3ccc(CCO)cc3)c2C(=O)c2c([N+](=O)[O-])ccc(O)c21 | inactive | – |
| CCC(=O)Nc1cccc(N)c1 | inactive | – |
| NC/C=C/C(=O)O | inactive | – |
| COCCCOc1cc(C[C@@H](C[C@H](N)[C@@H](O)C[C@H](C(=O)NCC(C)(C)C(N)=O)C(C)C)C(C)C)ccc1OC | inactive | – |

| SMILES | Potency | activation |
| --- | --- | --- |
| CC1C(C)(C)C2=C(C(=O)CCC2)C1(C)C (stereo not given) | inactive | – |
| CC(C)=CCCC(C)CC=O (stereo not given) | inactive | – |
| CCCCCCCCCCCC[N+](C)(C)CCCS(=O)(=O)[O-] | inactive | – |
| CC(C)CCCC(C)CCCC(C)CCCCC(C)CCCC(C)CCCC(C)C (stereo not given) | inactive | – |
| CCCC(=O)C(C)=O | inactive | – |
| c1ccc2cnncc2c1 | inactive | – |
| CCC(OCCCOC)OC(C)=O (stereo not given) | inactive | – |
| C=C(C)[C@@H]1CC[C@@H](C)C[C@@H]1O | inactive | – |
| NC(=O)Cc1cccc(C(=O)c2ccccc2)c1N | inactive | – |
| C/C=C/CO | inactive | – |
| COc1nc(N)nc2nc[nH]c12 | inactive | – |
| c1ccc2cnccc2c1 | inactive | – |
| CCCCCCCCSCC | inactive | – |
| CC(=O)O[C@H](CC(=O)[O-])C[N+](C)(C)C | inactive | – |
| c1ccc2sc(SSN3CCOCC3)nc2c1 | inactive | – |
| CCC(=O)OC(C)c1ccccc1 (stereo not given) | inactive | – |
| CCCCOC(=O)C(=O)OCCCC | inactive | – |
| Cn1cnc([N+](=O)[O-])c1Sc1ncnc2nc[nH]c12 | inactive | – |
| O=[Si]=O | inactive | – |
| c1ccc2cc3c4ccccc4c4ccccc4c3cc2c1 | inactive | – |

Reference: PubChem BioAssay (Tox21)
